# PubChem BioAssay (Tox21)
# Unmarked numbers belong to inactive results. Where a call stands in place of a potency, no number is given. Calls of active or inactive are those of the source. The call rests on the fitted dose curve; in most records, active means well fitted curve in the direction sought with a large enough effect in the repeat runs; inconclusive means weak or mixed curves; inactive means flat fitted curve, though single readings scatter.
# Test: qHTS assay to test for compound auto fluorescence at 535 nm (green) in HEK293 cell free culture (AID 720682)
# Conditions: cell-free medium, green autofluorescence 485/535 nm; series mostly up to 91.3 µM
# Text: U.S. Tox21 Program National Center for Advancing Translational Sciences [NCATS] NIH Chemical Genomics Center [NCGC] U.S. Environmental Protection Agency [EPA] National Institutes of Environmental Health Sciences [NIEHS] National Toxicology Program [NTP] U.S. Food and Drug Administration [FDA] Tox21 Assay Overview: Compound auto fluorescence often interferes with screening of the compound library against various biological targets and signaling pathways. Some of these compounds may have fluorophoric properties. Such properties may interfere with the assay outputs resulting in false positives and/or negatives. To decrease such complications and ensure the compound activities are relevant in terms of biological response, the Tox21 10K compound library was screened for auto fluorescence. From the fluorophores used as reporter signals in our screening assays, the auto fluorescence equivalencies of compounds against three fluorophores have been evaluated: Triamterene, Fluorescein and Rose Bengal sodium for blue, green and red fluorescence, respectively. The fluorescence intensities were measured using Excitation/Emission wavelengths at 405/460nm, 485/535nm and 540/590nm for blue, green and red labels, respectively. This assay includes the green fluorescence data.
# Tox21 Assay Protocol Summary: 5 uL of culture medium (DMEM containing 10% FBS) per well was dispensed into black wall/clear bottom 1536-well plates using a Multidrop Combi Dispenser (ThermoFisher Scientific, Waltham, MA). After 23 nL compound or DMSO vehicle was transferred into assay plate by a pintool work station (Kalypsys, San Diego, CA), fluorescence intensities in the assay plates were measured by an Envision (PerkinElmer, Shelton, CT) plate reader using three labels for measuring blue, green and red fluorescence at […] 460, 535 and 590nm respectively.
Structure (SMILES),Potency,activity change
COc1ccccc1OCCNCC(O)COc1cccc2[nH]c3ccccc3c12 (stereo not given),inactive,
CNC(=S)NN,inactive,
O=Cc1ccc(F)cc1,inactive,
CCCSS/C(CCO)=C(\C)N(C=O)Cc1cnc(C)nc1N,inactive,
S=C(SSSSSSC(=S)N1CCCCC1)N1CCCCC1,,"-0.0539% [at 18.6 µM, stronger effect = higher value]"
C[Si](C)(C)Cl,inactive,
Cc1c(-c2ccc(O)cc2)n(Cc2ccc(OCCN3CCCCCC3)cc2)c2ccc(O)cc12,inactive,
Cn1cnc2ncnc(N)c21,inactive,
CC(C)c1cccc(C(C)C)c1N1C(=O)c2ccc(O)cc2C1=O,inactive,
O=C1OC(OC(=O)c2cccnc2Nc2cccc(C(F)(F)F)c2)c2ccccc21 (stereo not given),inactive,
Cc1occc1SSc1ccoc1C,inactive,
O=C1NCCN1CCN1CCC(c2cn(-c3ccc(F)cc3)c3ccc(Cl)cc23)CC1,inactive,
C=CC(=C)CCC=C(C)C,inactive,
CCCCOc1ccc(C(=O)CCN2CCCCC2)cc1,,"-0.0432% [at 18.6 µM, stronger effect = higher value]"
CCCOc1sc(C(=O)N2CCC(c3cc(CN)ccc3F)CC2)c(C)c1Br,inactive,
CCCCCCC(C)Nc1ccc(Nc2ccccc2)cc1 (stereo not given),inactive,
C[C@H]1O[C@@H](O[C@H]2[C@@H](O)C[C@H](O[C@H]3[C@@H](O)C[C@H](O[C@H]4CC[C@@]5(C)[C@H](CC[C@@H]6[C@@H]5C[C@@H](O)[C@]5(C)[C@@H](C7=CC(=O)OC7)CC[C@]65O)C4)O[C@@H]3C)O[C@@H]2C)C[C@H](O)[C@@H]1O,inactive,
COc1cccc(CCc2ccccc2OCC(CN(C)C)OC(=O)CCC(=O)O)c1 (stereo not given),inactive,
NC(=O)c1nc(-c2cccc(-c3cc(F)ccc3OCC(F)(F)C(F)(F)F)c2)n[nH]1,inactive,
Brc1ccccc1-c1ccccc1,inactive,

Structure (SMILES),Potency,activity change
C=CC(=O)OCC(O)COc1ccccc1 (stereo not given),inactive,
O=C(Nc1ccc(Cl)cc1)Nc1ccc(Cl)c(C(F)(F)F)c1,inactive,
CCN(CC)CCNc1ccc(CO)c2sc3ccccc3c(=O)c12,inactive,
CCCCCCCOC(=O)c1ccc(O)cc1,inactive,
CCCCCCCC/C=C/CCCOC(C)=O,inactive,
Oc1ccc(-c2ccccc2)c(Cl)c1,inactive,
O=C(O)CCCCCCC(=O)O,inactive,
CCCCCCOc1ccc(O)cc1,inactive,
O=C1c2c(O)ccc(O)c2C(=O)c2c(NCCNCCO)ccc(NCCNCCO)c21,,"-0.248% [at 18.6 µM, stronger effect = higher value]"
CCCCCCOc1cc(C)c(O)c(C)c1C,inactive,
CCC(C)c1cc([N+](=O)[O-])cc([N+](=O)[O-])c1OC(=O)OC(C)C (stereo not given),inactive,
CC(C)(c1cc(Br)c(O)c(Br)c1)c1cc(Br)c(O)c(Br)c1,inactive,
CC(C)c1ccc(O)c(C(C)C)c1,inactive,
O=C(Oc1ccccc1)c1cccc(C(=O)Oc2ccccc2)c1,inactive,
Oc1c(Br)cc(Br)c2cccnc12,inactive,
NCCCCCCNCCCCCCN,inactive,
COC(=O)C1=C(C)NC(C)=C(C(=O)OCCCN2CCC(c3ccccc3)(c3ccccc3)CC2)C1c1cccc([N+](=O)[O-])c1 (stereo not given),inactive,
CC1(C)C(=O)N(Br)C(=O)N1Br,inactive,
CC(O)C#CC(C)O (stereo not given),inactive,
[O]=[Zr],inactive,
